PubChem BioAssay

Key:
[1] = system: Human papillomavirus type 1a protein E7 (residues 44-93); test: HPV1a E7 fragment binders on microarrays, primary screen, biochemical, small-molecule microarray, residues 44-93, 635 nm fluorescence (AID 1108); settings: small-molecule microarray binding, fluorescence 635 nm; higher = more signal;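 note: E7 fragment applied at 1 µg/mL in TBST for 1 h at 4 C; score combines spot fluorescence with its signal to noise ratio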
[2] = modulators of HCV replicon luciferase signal, primary screen, HCV replication inhibitor project, Huh7 cells, luciferase reporter (AID 1109); settings: 48 h, higher = more signal;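 note: huh7 hepatoma cells harbouring a luciferase neomycin HCV replicon reporter; luciferase luminescence as measure of HCV replicon replication; test concentration not given here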
[3] = molecular target: Left-right determination factor 2 (Homo sapiens) (UniProt O00292); test: LEFTY2 binders on small-molecule microarrays, primary screen, biochemical, small-molecule microarray, 635 nm fluorescence scan (AID 1110); settings: LEFTY2 binding, higher = more signal
[4] = molecular target: Calmodulin-1 (Homo sapiens) (UniProt P0DP23); test: CALM1 binders on microarrays, EGTA buffer, profiling panel, biochemical, small-molecule microarray, Cy5-labelled CALM1 (AID 1111); settings: Cy5-CALM1 binding fluorescence, higher = more signal;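 note: labelled calmodulin applied in Tris saline Tween buffer holding calcium plus EGTA and DTT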
[5] = molecular target: Calmodulin-1 (Homo sapiens) (UniProt P0DP23); test: calcium-bound CALM1 binders on microarrays, profiling panel, artefact control for SMM control-protein annotation, biochemical, small-molecule microarray, Cy5-labelled CALM1, plus calcium (AID 1112); settings: Cy5-CALM1 binding fluorescence, higher = more signal;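 note: score merges spot fluorescence with signal to noise from triplicate slides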
[6] = small-molecule microarray binders of probe aWnt5a, primary screen, biochemical, biotinylated probe, 635/667 nm fluorescence (AID 1113); settings: higher = more signal;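 note: score merges 667 nm fluorescence intensity with signal-to-noise per printed feature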
[7] = small-molecule microarray binders of probe aShh, primary screen, biochemical, biotinylated probe, 635/667 nm fluorescence (AID 1114); settings: higher = more signal;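 note: probe is biotin-labelled aShh protein from a stem cell growth factor screen; measures binding of labelled protein to compounds printed on the slide; score merges feature fluorescence at 667 nm with signal-to-noise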
[8] = small-molecule microarray binders of probe aNog, primary screen, biochemical, biotinylated probe, 635/667 nm fluorescence (AID 1115); settings: higher = more signal;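 note: probe is biotinylated aNog protein used at 0.15 µg/mL for 1 h at 4 C; z-score combines 667 nm fluorescence of each spot with its signal to noise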
[9] = molecular target: Torsin-1A-interacting protein 1 (Homo sapiens) (UniProt Q5JTV8); test: LAP1 binders from COS7 cell lysate, primary screen, small-molecule microarray, 635/667 nm fluorescence (AID 1116); settings: COS7-hLAP1 lysate binding, 635 nm fluorescence, higher = more signal
[10] = molecular target: Alpha-bungarotoxin (Bungarus multicinctus) (UniProt P60615); test: alpha-bungarotoxin binders on microarray, profiling panel, artefact control for SMM control protein annotation, biochemical, small-molecule microarray, Alexa647 label, 635/667 nm fluorescence (AID 1117); settings: alpha-BTX-A647 binding fluorescence, higher = more signal
Alpha-bungarotoxin (Bungarus multicinctus), sequence (P60615 whole entry, looked up): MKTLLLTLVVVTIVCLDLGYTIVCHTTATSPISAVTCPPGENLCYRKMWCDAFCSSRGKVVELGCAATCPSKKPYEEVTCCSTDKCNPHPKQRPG

Torsin-1A-interacting protein 1 (Homo sapiens), sequence (Q5JTV8 whole entry, looked up): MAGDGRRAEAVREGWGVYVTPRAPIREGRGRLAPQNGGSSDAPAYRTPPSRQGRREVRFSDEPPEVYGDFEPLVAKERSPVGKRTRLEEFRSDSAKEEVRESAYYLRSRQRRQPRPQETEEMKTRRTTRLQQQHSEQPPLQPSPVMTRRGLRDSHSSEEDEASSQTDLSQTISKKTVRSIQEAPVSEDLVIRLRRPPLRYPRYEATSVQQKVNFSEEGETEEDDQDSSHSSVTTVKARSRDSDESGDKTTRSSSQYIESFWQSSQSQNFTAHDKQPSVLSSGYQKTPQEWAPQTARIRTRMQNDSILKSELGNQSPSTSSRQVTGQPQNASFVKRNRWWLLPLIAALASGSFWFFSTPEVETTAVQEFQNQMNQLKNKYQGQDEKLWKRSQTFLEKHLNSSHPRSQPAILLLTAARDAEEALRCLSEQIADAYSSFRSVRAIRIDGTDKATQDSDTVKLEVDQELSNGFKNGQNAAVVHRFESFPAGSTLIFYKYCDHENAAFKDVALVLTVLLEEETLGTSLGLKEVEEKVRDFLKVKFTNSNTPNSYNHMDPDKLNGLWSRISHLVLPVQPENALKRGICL
Left-right determination factor 2 (Homo sapiens), sequence (O00292 whole entry, looked up): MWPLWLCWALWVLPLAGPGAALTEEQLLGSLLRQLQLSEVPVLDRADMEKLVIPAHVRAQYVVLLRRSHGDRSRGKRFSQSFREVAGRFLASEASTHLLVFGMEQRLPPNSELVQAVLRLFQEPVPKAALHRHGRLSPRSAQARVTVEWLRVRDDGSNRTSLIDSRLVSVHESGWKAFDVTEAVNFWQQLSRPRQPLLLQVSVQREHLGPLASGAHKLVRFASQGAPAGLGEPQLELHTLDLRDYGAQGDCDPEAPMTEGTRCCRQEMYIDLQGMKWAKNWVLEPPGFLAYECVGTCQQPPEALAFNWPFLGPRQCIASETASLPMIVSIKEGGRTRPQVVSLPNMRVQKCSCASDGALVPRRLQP

SMILES	composite z-score [1]	z-score [2]	composite z-score [3]	composite z-score [4]	composite z-score [5]	composite z-score [6]	composite z-score [7]	composite z-score [8]	composite z-score [9]	composite z-score [10]
COc1ccc(CCNC(=O)[C@@H]2c3ccccc3C(=O)N(C(C)C)[C@H]2c2ccc(CO)cc2)cc1	-0.943	-1.41	-1.81	-0.446	0.465	-0.172	-0.209	-0.0621	0.434	2.66
COc1ccc(C(O)C2C=CC3C(=O)N(c4ccccc4)C(=O)C3N2Nc2ccccc2F)c2ccccc12 (stereo not given)	0.459	-0.673	0.903	2.6	0.994	0.416	0.425	1.26	1.28	2.12
C=CCN1C(=O)[C@@]2(O[C@@H](CCO)[C@H]([Si](C)(C)c3ccc(OC)cc3)[C@H]2C)c2cc(N3CCCCC3=O)ccc21	1.36	-3.29	0.264	0.721	0.519	-0.091	0.151	0.197	0.813	1.14
O=C1O[C@H](c2ccccc2)[C@H](c2ccccc2)N2[C@H]1[C@@H](C(=O)O)[C@]1(C(=O)Nc3ccc(C#CC4(O)CCCCCC4)cc31)[C@H]2c1ccccc1OCCO	1.11	-2.11	0.39	1.99	1.03	0.0839	0.459	0.938	0.727	1.95
O=C1NC(=O)C2C1C=CC(C(O)C1CCCCC1)N2Nc1ccccn1 (stereo not given)	0.657	-0.442	0.372	0.5	0.469	-0.0478	0.321	0.69	-0.26	0.353
C=CCNC(=O)[C@@H]1[C@H]2C(=O)O[C@H](c3ccccc3)[C@H](c3ccccc3)N2[C@H](c2ccc(O)cc2)[C@@]12C(=O)Nc1ccc(C#CC3=CCCCC3)cc12	1.44	-2.61	0.385	1.1	0.683	0.171	1.85	2.03	1.58	1.9
O=C1C2C=CC(C(O)C(c3ccccc3)c3ccccc3)N(Nc3ccccc3F)C2C(=O)N1c1ccccc1 (stereo not given)	1.45	-0.942	0.407	1.04	0.713	0.0182	0.108	0.686	0.855	0.451
[N-]=[N+]=NCc1ccccc1[C@H]1OC(c2ccc(OCCCO)cc2)=N[C@@]1(Cc1ccccc1N=[N+]=[N-])C(=O)O	1.41	-0.304	-0.0361	1.82	0.83	-0.0161	0.385	0.19	0.765	1.98
COC(=O)[C@@]1(Cc2ccccc2)[C@H]2c3cc(C(=O)N(C)C)n(Cc4nc5ccccc5[nH]4)c3C[C@H]2CN1C(=O)c1ccccc1	1.33	0.401	-0.4	0.492	1.2	0.0328	0.108	2.16	1.62	1.3
C=C(CCCC)/C(=C/C[C@@H](OC(C)=O)c1ccc(OCCO)cc1)c1cc(C(=O)OC)ccc1OC	0.722	-2.31	-0.103	-0.108	-0.95	-0.124	-0.0769	0.408	1.17	0.722
CC(C)c1ccc(NN2C(C(O)C(C)c3ccccc3)C=CC3C(=O)N(c4ccccc4)C(=O)C32)cc1 (stereo not given)	-0.377	1.63	0.162	2.61	1.35	0.474	0.252	2.01	2.3	2.13
CC1(C)OB(/C=C\CC(OC(=O)c2ccncc2)c2ccccc2)OC1(C)C (stereo not given)	0.0565	-0.382	-1.46	-2.58	-2.34	-0.124	0.0469	-0.76	0.161	-0.778
CCCCCCc1nc(-c2ccc(OC)nc2)c(C)c2c1[Si](C(C)C)(C(C)C)OC2	-0.329	-0.603	0.445	-0.0398	-0.257	-0.0462	-0.154	-0.129	-0.391	-0.304
C[C@H]1C2[C@H](Cc3ccccc3)NC(=O)[C@]23C(=O)N[C@@H](Cc2ccccc2)C(=O)N2CCC[C@H]2C(=O)NC/C=C/CC/C=C/C3[C@@H]2O[C@]12C (stereo not given in full)	0.611	-0.382	0.148	-0.133	-0.945	-0.156	-0.221	-0.0503	0.0565	0.857
O=C1OCC=C[C@H]2OC34C=CCN(Cn5nnc6ccccc65)C(=O)[C@H]3N(CCO)C(=O)[C@@H]4[C@@H]12 (stereo not given in full)	0.316	-0.105	-1.41	-0.157	0.62	-0.148	-0.0192	0.0963	-0.0193	-2.05
C=CCNC(=O)[C@H]1[C@@H]2C(=O)O[C@@H](c3ccccc3)[C@@H](c3ccccc3)N2[C@@H](c2ccc(O)cc2)[C@]12C(=O)Nc1ccccc12	0.864	-0.462	-0.588	0.51	0.0876	-0.148	-0.0769	-0.0089	1.33	0.269
C=CC[C@]1(C(=O)NCCN2CCOCC2)N=C(c2ccc(OCCCO)cc2)O[C@H]1c1ccccc1	1.35	-0.633	0.66	0.0631	-0.442	0.212	0.398	-0.103	1.24	0.429
COC(=O)c1c2oc(c1C(=O)OC)C(=O)N[C@H](Cc1ccccc1)Cn1cc(nn1)C1(CCCCC1)NC(=O)N[C@H](CO)CC2	-1.21	0.0733	-0.161	-0.311	-0.0933	-0.105	0.0639	0.0119	0.459	2.39
O=C1N(Cc2ccccc2)c2ccccc2C[C@@]12N=C(c1ccc(OCCCO)cc1)O[C@H]2c1ccccc1	1.34	-3.11	-0.297	0.333	-0.458	-0.103	0.0948	0.576	0.176	0.849
C=CCC(OC(C)=O)[C@@H]1[C@@H](N(Cc2ccc(-c3ccccc3)cc2)C(=O)Cc2ccc(OC)cc2)c2cc(OCCCO)ccc2N1C(=O)c1ccc2ccccc2c1 (stereo not given in full)	0.242	-0.856	0.215	0.106	0.335	-0.122	-0.153	-0.57	0.748	0.284
CC1C2C(CCCO)=CC(C3C(=O)N(C(N)=O)C(=O)C23)N1Cc1cccc(OC(F)(F)F)c1 (stereo not given)	0.0396	-1.07	0.246	0.366	0.41	-0.096	0.13	0.528	1.26	1.32
